Experimental data as given in the supplement of paper PMC10849652.
Targets with a hit are over-represented here; the source holds about 7,900 in all. About 0.6% of all pairs of compound and target were hits.

Tests used:
Experiment in all cases: log2 fold change, soluble protein after heating vs DMSO (PISA); higher = thermal stabilisation; K562 cells, 10 uM, 30 min; active = over 0.2 and 3.5 SD of the protein, either way, in both replicates (recomputed)
[1] = compound: CS(=O)(=O)c1ccc(-c2cnc(N)c(C(=O)Nc3ccccc3)n2)cc1
Method in brief: (§1)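 Soluble protein was quantified by TMTpro 16plex LC-MS/MS after channel sums were equalised. It was obtained as the supernatant after 21,000xg for 90 min from pooled aliquots of K562 cells (2×10^6 cells/mL, 10 μM compound, 30 min) heated for 3 min across 48°C-58°C and extracted in PBS with 0.5% NP-40 at 4°C. Thermal stability values are relative to control samples and come from duplicates. They are given as log2 fold changes.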

crizotinib = compound: C[C@@H](Oc1cc(-c2cnn(C3CCNCC3)c2)cnc1N)c1c(Cl)ccc(F)c1Cl [crizotinib]
Method in brief: as §1

[2] = compound: C[C@@H]1COCCN1C2=NC(=NC(=C2)C3(CC3)S(=O)(=O)C)C4=C5C=CNC5=CC=C4
Method in brief: as §1

[3] = compound: C[C@H](C1=CC=C(C=C1)C(=O)NC2=C3C=CNC3=NC=C2)N
Method in brief: as §1

duvelisib = compound: C[C@H](Nc1ncnc2nc[nH]c12)c1cc2cccc(Cl)c2c(=O)n1-c1ccccc1 [duvelisib]
Method in brief: as §1

gandotinib = compound: Cc1cc(Nc2cc(CN3CCOCC3)c3nc(C)c(Cc4ccc(Cl)cc4F)n3n2)n[nH]1 [gandotinib]
Method in brief: as §1

tozasertib = compound: Cc1cc(Nc2cc(N3CCN(C)CC3)nc(Sc3ccc(NC(=O)C4CC4)cc3)n2)n[nH]1 [tozasertib]
Method in brief: as §1

[4] = compound: Cc1cc(SCc2sc(-c3ccc(C(F)(F)F)cc3)nc2C)ccc1OCC(=O)O
Method in brief: as §1

doramapimod = compound: Cc1ccc(-n2nc(C(C)(C)C)cc2NC(=O)Nc2ccc(OCCN3CCOCC3)c3ccccc23)cc1 [doramapimod]
Method in brief: as §1

ispinesib = compound: Cc1ccc(C(=O)N(CCCN)[C@@H](c2nc3cc(Cl)ccc3c(=O)n2Cc2ccccc2)C(C)C)cc1 [ispinesib]
Method in brief: as §1

Measured: log2 fold change

GTF3C5 isoform 3 (UniProt Q9Y5Q8)
Chain of UniProt Q9Y5Q8 (Q9Y5Q8 whole entry, looked up): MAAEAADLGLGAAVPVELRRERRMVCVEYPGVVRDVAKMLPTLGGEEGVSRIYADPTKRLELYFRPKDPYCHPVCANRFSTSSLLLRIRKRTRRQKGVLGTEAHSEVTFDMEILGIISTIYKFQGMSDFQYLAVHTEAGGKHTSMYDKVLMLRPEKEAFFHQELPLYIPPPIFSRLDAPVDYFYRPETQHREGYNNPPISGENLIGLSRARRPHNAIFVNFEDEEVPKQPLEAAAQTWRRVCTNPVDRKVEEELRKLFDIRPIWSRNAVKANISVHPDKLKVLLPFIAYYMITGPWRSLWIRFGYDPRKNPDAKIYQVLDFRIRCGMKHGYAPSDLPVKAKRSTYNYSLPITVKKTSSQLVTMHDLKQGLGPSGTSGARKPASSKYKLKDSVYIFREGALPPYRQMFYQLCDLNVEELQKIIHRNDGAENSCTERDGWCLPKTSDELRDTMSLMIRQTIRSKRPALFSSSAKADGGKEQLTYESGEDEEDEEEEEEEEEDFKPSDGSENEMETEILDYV
inactive: [1] 0.01 | crizotinib 0.17 | [2] 0.016 | [3] 0.158 | duvelisib -0.106 | gandotinib 0.043 | tozasertib 0.063 | [4] 0.034 | doramapimod 0.095 | ispinesib -0.248

FOXK1 (UniProt P85037)
inactive: crizotinib 0.336 | [2] 0.897 | [3] -0.482 | duvelisib 0.582 | tozasertib 0.127 | [4] -0.148 | doramapimod -0.126 | ispinesib 0.373
active: [1] -1.1 | gandotinib -1.34

HSPA8 (UniProt P11142)
inactive: [1] 0.003 | crizotinib 0.039 | [2] -0.048 | [3] -0.009 | duvelisib -0.026 | gandotinib 0.014 | tozasertib 0.01 | [4] -0.003 | doramapimod -0.008 | ispinesib 0.028

GCSH (UniProt P23434)
Chain of UniProt P23434 (P23434 whole entry, looked up): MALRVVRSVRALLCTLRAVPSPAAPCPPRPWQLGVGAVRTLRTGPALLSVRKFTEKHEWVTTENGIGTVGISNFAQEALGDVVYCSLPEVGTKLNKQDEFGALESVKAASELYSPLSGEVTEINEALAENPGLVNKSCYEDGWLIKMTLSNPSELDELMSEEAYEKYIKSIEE
inactive: [1] -0.009 | crizotinib 0.073 | [2] 0.005 | [3] -0.022 | duvelisib -0.014 | gandotinib 0.043 | tozasertib 0.07 | [4] 0.026 | doramapimod 0.032 | ispinesib -0.057

IFT80 isoform 3 (UniProt Q9P2H3)
inactive: [1] -0.019 | crizotinib -0.01 | [2] 0.069 | [3] -0.031 | duvelisib 0.057 | gandotinib 0.053 | tozasertib -0.071 | [4] 0.05 | doramapimod 0.069 | ispinesib -0.051

FRA10AC1 isoform 3 (UniProt Q70Z53)
Chain of UniProt Q70Z53 (Q70Z53 whole entry, looked up): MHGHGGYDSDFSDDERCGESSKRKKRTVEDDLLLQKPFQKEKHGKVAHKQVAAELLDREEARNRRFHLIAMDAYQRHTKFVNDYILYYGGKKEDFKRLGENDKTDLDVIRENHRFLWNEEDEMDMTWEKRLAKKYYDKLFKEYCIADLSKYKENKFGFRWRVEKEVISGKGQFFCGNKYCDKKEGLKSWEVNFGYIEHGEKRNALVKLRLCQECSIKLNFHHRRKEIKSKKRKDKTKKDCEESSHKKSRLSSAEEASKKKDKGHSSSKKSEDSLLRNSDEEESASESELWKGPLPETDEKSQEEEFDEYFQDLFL
inactive: [1] -0.082 | crizotinib 0.201 | [2] 0.059 | [3] 0.029 | duvelisib 0.07 | gandotinib 0.189 | tozasertib -0.123 | [4] -0.116 | doramapimod -0.044

HDAC2 (UniProt Q92769)
inactive: [1] -0.01 | crizotinib 0.08 | [2] -0.02 | [3] -0.046 | duvelisib 0.022 | gandotinib 0.003 | tozasertib -0.002 | [4] -0.029 | doramapimod 0.011 | ispinesib 0.072

GDPD1 (UniProt Q8N9F7)
active: ispinesib 0.353
inactive: [1] 0.086 | crizotinib 0.035 | [2] 0.074 | [3] -0.057 | duvelisib 0.023 | gandotinib 0.012 | tozasertib 0.043 | [4] -0.033 | doramapimod 0.078

FNTA (UniProt P49354)
inactive: [1] 0.073 | crizotinib 0.069 | [2] 0.077 | [3] -0.005 | duvelisib 0.014 | gandotinib 0.057 | tozasertib -0.017 | [4] -0.014 | doramapimod -0.043 | ispinesib 0.06

GPKOW (UniProt Q92917)
inactive: [1] 0.004 | crizotinib -0.147 | [2] 0.104 | [3] -0.004 | duvelisib 0.087 | gandotinib -0.094 | tozasertib -0.121 | [4] 0.195 | doramapimod -0.03 | ispinesib -0.013

HNRNPH1 (UniProt P31943)
inactive: [1] 0.027 | crizotinib -0.171 | [2] -0.012 | [3] 0.02 | duvelisib -0.026 | gandotinib -0.017 | tozasertib -0.01 | [4] 0.126 | doramapimod -0.012 | ispinesib -0.068

GTF2H3 (UniProt Q13889)
inactive: [1] 0.061 | crizotinib 0.049 | [2] -0.012 | [3] -0.003 | duvelisib -0.047 | gandotinib -0.012 | tozasertib -0.031 | [4] -0.2 | doramapimod 0.021 | ispinesib 0.023

GABPA (UniProt Q06546)
Chain of UniProt Q06546 (Q06546 whole entry, looked up): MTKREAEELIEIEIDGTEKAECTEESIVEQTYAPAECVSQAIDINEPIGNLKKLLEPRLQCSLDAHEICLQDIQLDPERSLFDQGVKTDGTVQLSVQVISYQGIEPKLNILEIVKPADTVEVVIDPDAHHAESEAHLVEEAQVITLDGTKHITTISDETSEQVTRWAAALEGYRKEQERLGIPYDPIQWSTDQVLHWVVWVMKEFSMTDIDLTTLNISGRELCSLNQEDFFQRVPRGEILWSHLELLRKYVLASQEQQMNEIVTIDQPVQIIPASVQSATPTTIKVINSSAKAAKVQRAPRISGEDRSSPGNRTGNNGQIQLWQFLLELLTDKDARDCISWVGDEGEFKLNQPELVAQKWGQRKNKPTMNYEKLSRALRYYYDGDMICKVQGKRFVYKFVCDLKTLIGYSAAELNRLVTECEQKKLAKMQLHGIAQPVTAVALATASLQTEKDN
inactive: [1] 0.059 | crizotinib -0.028 | [2] 0.126 | [3] 0.012 | duvelisib 0.089 | gandotinib -0.029 | tozasertib 0.025 | [4] 0.068 | doramapimod -0.018 | ispinesib -0.099

IDI1 isoform 2 (UniProt Q13907)
Chain of UniProt Q13907 (Q13907 whole entry, looked up): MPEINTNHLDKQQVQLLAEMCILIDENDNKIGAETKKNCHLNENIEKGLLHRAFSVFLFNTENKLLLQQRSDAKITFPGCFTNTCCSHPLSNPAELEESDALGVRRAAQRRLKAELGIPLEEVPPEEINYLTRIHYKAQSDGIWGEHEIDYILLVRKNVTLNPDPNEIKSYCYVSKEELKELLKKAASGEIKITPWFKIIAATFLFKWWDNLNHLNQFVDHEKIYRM
inactive: [1] 0.052 | crizotinib 0.093 | [2] 0.062 | [3] -0.018 | duvelisib 0.069 | gandotinib 0.014 | tozasertib 0.057 | [4] -0.028 | doramapimod -0.063 | ispinesib 0.045

FUCA2 (UniProt Q9BTY2)
Chain of UniProt Q9BTY2 (Q9BTY2 whole entry, looked up): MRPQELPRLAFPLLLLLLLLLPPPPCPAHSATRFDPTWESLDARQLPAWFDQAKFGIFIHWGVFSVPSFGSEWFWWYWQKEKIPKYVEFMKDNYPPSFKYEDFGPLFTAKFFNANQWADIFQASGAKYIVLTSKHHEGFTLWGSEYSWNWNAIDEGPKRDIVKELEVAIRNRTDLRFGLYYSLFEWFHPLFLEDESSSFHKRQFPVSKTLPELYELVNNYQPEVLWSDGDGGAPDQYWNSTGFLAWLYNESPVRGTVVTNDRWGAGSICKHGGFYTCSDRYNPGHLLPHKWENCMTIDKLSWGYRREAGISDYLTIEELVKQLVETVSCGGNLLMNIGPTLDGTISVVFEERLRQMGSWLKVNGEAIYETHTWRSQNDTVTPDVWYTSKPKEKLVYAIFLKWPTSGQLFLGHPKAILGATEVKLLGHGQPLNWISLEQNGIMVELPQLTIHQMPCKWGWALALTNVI
inactive: [1] 0.021 | crizotinib -0.002 | [2] 0.017 | [3] -0.05 | duvelisib 0.007 | gandotinib 0.041 | tozasertib -0.008 | [4] 0.014 | doramapimod 0.058 | ispinesib -0.001

HIST2H3A (UniProt Q71DI3)
inactive: [1] -0.106 | crizotinib -0.327 | [2] -0.204 | [3] 0.399 | duvelisib -0.359 | gandotinib -0.014 | tozasertib 0.106 | [4] -0.031 | doramapimod 0.098 | ispinesib -0.081

GTF2B (UniProt Q00403)
Chain of UniProt Q00403 (Q00403 whole entry, looked up): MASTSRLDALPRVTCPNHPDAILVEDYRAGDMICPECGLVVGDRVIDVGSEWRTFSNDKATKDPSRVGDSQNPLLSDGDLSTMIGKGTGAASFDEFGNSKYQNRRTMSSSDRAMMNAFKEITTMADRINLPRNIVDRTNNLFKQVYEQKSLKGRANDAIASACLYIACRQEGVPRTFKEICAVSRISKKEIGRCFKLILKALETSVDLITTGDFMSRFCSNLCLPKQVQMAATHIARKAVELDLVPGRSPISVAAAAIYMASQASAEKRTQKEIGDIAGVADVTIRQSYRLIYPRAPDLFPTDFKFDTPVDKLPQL
inactive: [1] -0.007 | crizotinib -0.044 | [2] 0.115 | [3] 0.001 | duvelisib 0.121 | gandotinib -0.146 | tozasertib 0.102 | [4] 0.127 | doramapimod -0.044 | ispinesib -0.091

HBZ (UniProt P02008)
Chain of UniProt P02008 (P02008 whole entry, looked up): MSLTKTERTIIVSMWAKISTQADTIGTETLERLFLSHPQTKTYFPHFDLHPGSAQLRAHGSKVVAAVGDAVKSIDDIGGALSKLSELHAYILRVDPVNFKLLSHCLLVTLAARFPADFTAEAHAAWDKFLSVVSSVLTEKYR
inactive: [1] 0.017 | crizotinib 0.09 | [2] 0.174 | [3] -0.067 | duvelisib 0.045 | gandotinib 0.084 | tozasertib -0.005 | [4] 0.014 | doramapimod -0.005 | ispinesib 0.21

GEMIN6 (UniProt Q8WXD5)
Chain of UniProt Q8WXD5 (Q8WXD5 whole entry, looked up): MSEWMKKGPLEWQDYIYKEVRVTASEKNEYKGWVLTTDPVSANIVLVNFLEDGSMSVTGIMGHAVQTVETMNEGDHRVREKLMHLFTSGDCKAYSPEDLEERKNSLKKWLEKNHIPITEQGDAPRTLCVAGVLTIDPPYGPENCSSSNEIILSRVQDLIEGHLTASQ
inactive: [1] -0.076 | crizotinib -0.055 | [2] 0.097 | [3] 0.091 | duvelisib 0.088 | gandotinib 0.034 | tozasertib -0.028 | [4] 0.034 | doramapimod -0.016 | ispinesib -0.017

GALK1 isoform 2 (UniProt P51570)
inactive: [1] -0.1 | crizotinib -0.041 | [2] 0.037 | [3] -0.088 | duvelisib -0.021 | gandotinib -0.087 | tozasertib -0.013 | [4] 0.056 | doramapimod 0.012 | ispinesib 0.078

HECTD1 (UniProt Q9ULT8)
inactive: [1] -0.034 | crizotinib 0.084 | [2] 0.129 | [3] 0.072 | duvelisib -0.091 | gandotinib -0.062 | tozasertib 0.002 | [4] 0.06 | doramapimod -0.062 | ispinesib -0.126

GNG5 (UniProt P63218)
Chain of UniProt P63218 (P63218 whole entry, looked up): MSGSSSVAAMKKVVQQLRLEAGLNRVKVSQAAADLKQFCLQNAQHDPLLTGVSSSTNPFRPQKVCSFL
inactive: [1] 0.014 | crizotinib 0.094 | [2] 0.207 | [3] -0.13 | duvelisib 0.134 | gandotinib 0.055 | tozasertib 0.063 | [4] -0.071 | doramapimod 0.008 | ispinesib 0.216

GUK1 isoform 2 (UniProt Q16774)
Chain of UniProt Q16774 (Q16774 whole entry, looked up): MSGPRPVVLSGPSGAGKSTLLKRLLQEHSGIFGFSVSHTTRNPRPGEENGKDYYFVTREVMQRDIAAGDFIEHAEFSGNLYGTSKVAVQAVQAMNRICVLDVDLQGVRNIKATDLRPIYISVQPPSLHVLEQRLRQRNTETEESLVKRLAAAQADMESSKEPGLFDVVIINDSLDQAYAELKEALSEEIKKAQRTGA
inactive: [1] 0.13 | crizotinib -0.007 | [2] 0.161 | [3] 0.049 | duvelisib 0.123 | gandotinib -0.03 | tozasertib 0.018 | [4] 0.102 | doramapimod -0.004 | ispinesib 0.012

H2AFX (UniProt P16104)
inactive: [1] -0.09 | crizotinib -0.096 | [2] -0.39 | [3] 0.479 | duvelisib -0.128 | gandotinib 0.087 | tozasertib 0.073 | [4] -0.078 | doramapimod 0.348 | ispinesib -0.222

GMEB1 (UniProt Q9Y692)
Chain of UniProt Q9Y692 (Q9Y692 whole entry, looked up): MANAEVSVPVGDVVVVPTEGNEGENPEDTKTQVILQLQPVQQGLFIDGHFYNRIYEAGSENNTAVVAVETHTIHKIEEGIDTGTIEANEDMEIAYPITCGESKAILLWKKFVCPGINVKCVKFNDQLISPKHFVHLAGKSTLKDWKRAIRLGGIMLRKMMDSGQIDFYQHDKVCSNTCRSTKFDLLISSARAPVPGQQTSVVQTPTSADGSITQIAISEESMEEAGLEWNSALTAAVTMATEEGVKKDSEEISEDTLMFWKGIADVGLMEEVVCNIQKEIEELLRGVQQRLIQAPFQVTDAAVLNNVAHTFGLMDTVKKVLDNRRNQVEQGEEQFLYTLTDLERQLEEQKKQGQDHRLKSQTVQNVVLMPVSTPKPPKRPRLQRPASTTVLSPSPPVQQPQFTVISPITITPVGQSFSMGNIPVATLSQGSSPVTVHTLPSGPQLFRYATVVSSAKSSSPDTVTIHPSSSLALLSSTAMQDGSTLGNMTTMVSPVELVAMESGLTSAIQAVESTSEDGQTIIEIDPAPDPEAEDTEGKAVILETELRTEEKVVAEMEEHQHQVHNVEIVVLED
inactive: [1] -0.036 | crizotinib 0.02 | [2] 0.04 | [3] -0.045 | duvelisib 0.025 | gandotinib -0.11 | tozasertib 0.03 | [4] 0.049 | doramapimod -0.038 | ispinesib 0.01

GALNT11 (UniProt Q8NCW6)
Chain of UniProt Q8NCW6 (Q8NCW6 whole entry, looked up): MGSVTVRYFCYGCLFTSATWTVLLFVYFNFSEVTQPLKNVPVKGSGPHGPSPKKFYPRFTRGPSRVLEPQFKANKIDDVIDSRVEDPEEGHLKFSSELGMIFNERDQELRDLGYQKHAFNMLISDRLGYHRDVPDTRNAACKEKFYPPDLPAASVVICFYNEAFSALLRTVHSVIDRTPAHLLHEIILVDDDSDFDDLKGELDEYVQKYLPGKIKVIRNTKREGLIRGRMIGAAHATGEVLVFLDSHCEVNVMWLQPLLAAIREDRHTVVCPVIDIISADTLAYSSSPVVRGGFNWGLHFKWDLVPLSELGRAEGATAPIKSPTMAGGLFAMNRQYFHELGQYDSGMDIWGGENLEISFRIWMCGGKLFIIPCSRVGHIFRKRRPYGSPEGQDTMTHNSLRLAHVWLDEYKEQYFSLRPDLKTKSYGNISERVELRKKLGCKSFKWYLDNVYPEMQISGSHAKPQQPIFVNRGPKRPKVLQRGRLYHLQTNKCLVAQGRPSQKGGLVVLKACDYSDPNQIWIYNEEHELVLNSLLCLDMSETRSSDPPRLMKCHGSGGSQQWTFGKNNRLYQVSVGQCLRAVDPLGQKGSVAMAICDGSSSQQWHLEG
inactive: [1] 0.039 | crizotinib 0.04 | [2] 0.112 | [3] 0.018 | duvelisib 0.039 | gandotinib 0.045 | tozasertib 0.027 | [4] -0.061 | doramapimod 0.045 | ispinesib -0.163

IFRD1 (UniProt O00458)
active: [2] 0.37
inactive: [1] 0.347 | crizotinib 0.004 | [3] 0.013 | duvelisib 0.002 | gandotinib 0.104 | tozasertib 0.035 | [4] -0.003 | doramapimod 0 | ispinesib -0.006

HDGFL2 (UniProt Q7Z4V5)
inactive: [1] 0.086 | crizotinib -0.007 | [2] -0.052 | [3] -0.04 | duvelisib -0.047 | gandotinib 0.005 | tozasertib -0.004 | [4] -0.061 | doramapimod -0.045 | ispinesib 0.019

IDH3A (UniProt P50213)
Chain of UniProt P50213 (P50213 whole entry, looked up): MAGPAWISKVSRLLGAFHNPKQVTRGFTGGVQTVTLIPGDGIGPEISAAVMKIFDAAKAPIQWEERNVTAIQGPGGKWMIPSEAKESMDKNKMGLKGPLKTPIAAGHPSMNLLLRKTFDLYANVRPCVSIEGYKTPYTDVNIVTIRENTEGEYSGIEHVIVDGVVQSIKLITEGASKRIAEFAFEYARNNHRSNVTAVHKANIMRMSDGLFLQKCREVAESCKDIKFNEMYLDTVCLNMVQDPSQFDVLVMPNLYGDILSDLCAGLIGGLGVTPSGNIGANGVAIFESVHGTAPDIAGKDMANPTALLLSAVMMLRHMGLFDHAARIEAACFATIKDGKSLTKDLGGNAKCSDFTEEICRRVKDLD
inactive: [1] 0.023 | crizotinib 0.006 | [2] 0.07 | [3] -0.046 | duvelisib 0.063 | gandotinib -0.037 | tozasertib -0.029 | [4] 0.022 | doramapimod -0.024 | ispinesib 0.013

HDHD2 (UniProt Q9H0R4)
Chain of UniProt Q9H0R4 (Q9H0R4 whole entry, looked up): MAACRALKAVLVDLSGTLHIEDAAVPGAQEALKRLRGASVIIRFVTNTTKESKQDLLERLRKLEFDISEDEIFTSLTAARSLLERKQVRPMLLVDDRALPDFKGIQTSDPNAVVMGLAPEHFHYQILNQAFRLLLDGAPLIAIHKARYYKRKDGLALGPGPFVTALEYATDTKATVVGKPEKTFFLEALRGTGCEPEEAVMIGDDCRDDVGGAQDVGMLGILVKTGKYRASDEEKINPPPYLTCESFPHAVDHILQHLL
inactive: [1] -0.11 | crizotinib -0.031 | [2] -0.01 | [3] 0.001 | duvelisib -0.019 | gandotinib 0 | tozasertib -0.039 | [4] -0.023 | doramapimod -0.081 | ispinesib 0.004
